Inconclusive results are not listed. Active and inactive are the calls of the source. Unless noted, the rule behind the calls is not given here.
Key:
[1] = rapamycin-like changes in RPL19A-GFP expression – cell-based, S. cerevisiae, multiplex flow cytometry, primary screen (AID 1862; in the data active = percent of DMSO control GFP below about 86%;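 note: lower values mimic rapamycin by blocking the RPL19A rise seen in DMSO cells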); conditions: S. cerevisiae RPL19A-GFP strain, flow cytometry fluorescence, 3 h; at 10 µM; stronger effect = lower value
[2] = TOR pathway GLN3 branch reporter MEP2-GFP changes – S. cerevisiae, multiplex flow cytometry, primary screen (AID 1867;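 active = GFP response, as percent of the DMSO control, above the screen-wide mean plus 3 SD, about 139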;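 note: median GFP channel fluorescence of barcode-gated MEP2-GFP cells measured by flow cytometry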); conditions: S. cerevisiae MEP2-GFP strain, 3 h, at 10 µM, stronger effect = higher value
[3] = TOR pathway RTG branch CIT2 reporter changes – S. cerevisiae, GFP fusion, multiplex flow cytometry, primary screen (AID 1870;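 active = percent response above a set limit, the screen-wide mean plus 3 SD, cut at about 130% in these data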;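 note: barcoded CIT2-GFP strain pooled with four other GFP strains with rapamycin as positive control; median GFP fluorescence per well over plate mean of DMSO wells so 100% = DMSO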); conditions: S. cerevisiae CIT2-GFP expression, 3 h, at 10 µM, stronger effect = higher value
[4] = TOR pathway LAP4-GFP level changes – S. cerevisiae, multiplex flow cytometry, primary screen (AID 1873;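 active = GFP signal, as percent of the solvent control, above the screen mean plus 3 SD, about 149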); conditions: S. cerevisiae LAP4-GFP expression, 3 h, at 10 µM, stronger effect = higher value
[5] = reduced mouse 2C T cell binding to pMHC/ICAM-1 vesicles – MLPCN validation set, flow cytometry, LFA-1/ICAM-1 modulator project, pilot screen (AID 2523;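 active = response below a set limit, under 55% cells CD8-positive and vesicle-bound, and CD8 cells' 90th-percentile brightness under 279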;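 for vesicle binding response: mean PE anti-B7-1 fluorescence of CD8+ cells relative to row control; 100% = QL9-loaded vesicles with DMSO vehicle in the same plate row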); conditions: 2C mouse CD8+ T cells, at 7 µM, stronger effect = lower value; double positive events: measured here: CD8+/vesicle+ event percentage
[6] = molecular target: Integrin beta-1 (Homo sapiens) + Integrin alpha-4 (Homo sapiens) (UniProt P13612+P05556); assay: alpha4beta1 integrin LIBS antibody binding reduction – U937 cells, HUTS-21 mAb, flow cytometry, validation set, VLA-4 allosteric modulator project, pilot screen (AID 2674;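 active = inhibition above 50%, about 3 SD of the validation set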;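 note: antibody binding induced by the VLA-4 ligand LDV present at three times its Kd; 0% = LDV ligand with antibody and no compound and 100% = antibody without LDV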); conditions: HUTS-21 LIBS mAb binding, at 6.7 µM, stronger effect = higher value
[7] = calorie-restriction mimetic ROS inhibitors, yeast – validation compound set, pilot screen (AID 2706;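 active = superoxide response below 65% of plate, a cut near 3 SD across the whole screen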;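 note: yeast exposed to compound for one week at 30 degrees C before staining; 100% = mean of all compound wells on the same plate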); conditions: S. cerevisiae aging, superoxide DHE fluorescence; at 10 µM; stronger effect = lower value
[8] = molecular target: Beta-adrenergic receptor kinase 1 (Homo sapiens) (UniProt P25098); assay: GRK2 binders displacing RNA aptamer, biochemical, validation, human GRK2, bead flow cytometry (AID 488806;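 active = aptamer binding inhibition above 30%, about 3 SD of noise from non-fluorescent compounds; inactive = inhibition at or below 30%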); conditions: bead-bound GRK2, FAM-aptamer displacement, at 10 µM, stronger effect = higher value
Beta-adrenergic receptor kinase 1 (Homo sapiens), sequence (P25098 whole entry, looked up): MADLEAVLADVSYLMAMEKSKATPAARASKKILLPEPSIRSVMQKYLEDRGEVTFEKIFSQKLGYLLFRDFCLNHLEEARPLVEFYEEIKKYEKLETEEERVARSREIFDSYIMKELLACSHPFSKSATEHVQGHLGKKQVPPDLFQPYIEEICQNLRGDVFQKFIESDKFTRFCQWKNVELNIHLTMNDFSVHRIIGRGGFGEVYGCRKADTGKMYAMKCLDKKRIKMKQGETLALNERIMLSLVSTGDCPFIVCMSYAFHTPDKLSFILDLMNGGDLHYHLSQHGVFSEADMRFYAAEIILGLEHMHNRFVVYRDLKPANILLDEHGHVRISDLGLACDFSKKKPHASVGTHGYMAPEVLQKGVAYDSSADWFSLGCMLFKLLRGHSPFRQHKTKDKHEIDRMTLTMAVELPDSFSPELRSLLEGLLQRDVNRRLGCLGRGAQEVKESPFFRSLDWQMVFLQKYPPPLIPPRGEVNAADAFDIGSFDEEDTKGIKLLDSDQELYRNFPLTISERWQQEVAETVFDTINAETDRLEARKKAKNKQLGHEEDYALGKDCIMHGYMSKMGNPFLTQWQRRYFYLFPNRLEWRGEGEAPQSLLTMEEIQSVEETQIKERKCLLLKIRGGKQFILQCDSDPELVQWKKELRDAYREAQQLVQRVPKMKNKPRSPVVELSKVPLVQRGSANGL

[9] = molecular target: AP-2 complex subunit beta (Homo sapiens) (UniProt P63010); assay: beta-arrestin/AP2 interaction blockers – biochemical, validation set, GST-AP2 beads, flow cytometry, pilot screen (AID 504541;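 active = inhibition above 54%, about 3 SD of non-fluorescent compounds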;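 note: AP2 carries R879A mutation and is captured from E. coli lysate; bead-bound FITC arrestin peptide fluorescence measuring arrestin peptide binding to AP2; 0% = DMSO wells and 100% = excess unlabeled arrestin peptide control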); conditions: FITC arrestin peptide, at 10 µM, stronger effect = higher value
AP-2 complex subunit beta (Homo sapiens), sequence (P63010 whole entry, looked up, one chain of several): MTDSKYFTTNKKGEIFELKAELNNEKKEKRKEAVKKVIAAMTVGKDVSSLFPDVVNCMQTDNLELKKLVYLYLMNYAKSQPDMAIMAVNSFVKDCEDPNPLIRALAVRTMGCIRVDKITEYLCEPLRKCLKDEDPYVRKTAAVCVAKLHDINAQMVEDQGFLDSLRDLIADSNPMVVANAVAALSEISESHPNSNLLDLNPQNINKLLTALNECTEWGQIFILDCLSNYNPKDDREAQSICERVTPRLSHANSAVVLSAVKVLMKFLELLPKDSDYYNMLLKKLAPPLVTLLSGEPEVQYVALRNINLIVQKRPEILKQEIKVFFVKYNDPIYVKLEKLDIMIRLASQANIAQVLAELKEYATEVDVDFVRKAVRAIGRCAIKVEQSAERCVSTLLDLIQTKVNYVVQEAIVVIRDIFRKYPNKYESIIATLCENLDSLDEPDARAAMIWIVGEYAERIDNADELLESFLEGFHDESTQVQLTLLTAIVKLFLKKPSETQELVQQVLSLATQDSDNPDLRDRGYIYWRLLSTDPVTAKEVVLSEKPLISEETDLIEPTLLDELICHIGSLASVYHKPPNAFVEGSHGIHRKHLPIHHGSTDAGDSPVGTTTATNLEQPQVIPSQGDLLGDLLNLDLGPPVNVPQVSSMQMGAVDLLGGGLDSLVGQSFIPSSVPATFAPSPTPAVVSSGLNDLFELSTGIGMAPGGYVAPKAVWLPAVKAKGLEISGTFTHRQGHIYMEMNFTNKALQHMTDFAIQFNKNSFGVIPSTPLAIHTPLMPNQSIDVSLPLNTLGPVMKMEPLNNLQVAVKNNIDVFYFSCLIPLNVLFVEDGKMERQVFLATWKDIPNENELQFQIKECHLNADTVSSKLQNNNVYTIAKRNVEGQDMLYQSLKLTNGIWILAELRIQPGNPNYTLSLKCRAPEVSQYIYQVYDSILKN

[10] = cytosolic pH regulators acting via V-ATPase – S. cerevisiae, pHLuorin, HTS validation (AID 504600; in the data active = response above about 15%;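 note: plate controls were DMSO for no effect and reference compound for full effect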); conditions: V-ATPase proton transport, at 10 µM, stronger effect = higher value
[11] = system: anti-desmoglein-3 scFv antibody binding to human DSG3; assay: blockers of pathogenic pemphigus antibody–desmoglein-3 binding – biochemical, validation compound set, bead-based, flow cytometry, pilot screen (AID 588368;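 active = binding below the plate cutoff, the plate median minus 3 SD, with a reading above zero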;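 note: signal is the median channel fluorescence of bead-bound GFP antibody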); conditions: Protein G beads, DSG3-Fc, scFv-GFP binding, at 10 µM, stronger effect = lower value
[12] = system: Botulinum neurotoxin type F light chain protease (Clostridium botulinum); assay: Clostridium botulinum type F light chain protease inhibitors, microsphere substrate cleavage, validation (AID 588459); conditions: multiplex microsphere protease substrate cleavage assay, flow cytometry; at 10 µM; stronger effect = higher value
[13] = molecular target: Botulinum neurotoxin type A (Clostridium botulinum) (UniProt P0DPI0); assay: BoNT/A light chain protease inhibitors, biochemical, multiplex microsphere flow cytometry, validation set (AID 588460); conditions: at 10 µM, stronger effect = higher value
Botulinum neurotoxin type A (Clostridium botulinum), sequence (P0DPI0 whole entry, looked up): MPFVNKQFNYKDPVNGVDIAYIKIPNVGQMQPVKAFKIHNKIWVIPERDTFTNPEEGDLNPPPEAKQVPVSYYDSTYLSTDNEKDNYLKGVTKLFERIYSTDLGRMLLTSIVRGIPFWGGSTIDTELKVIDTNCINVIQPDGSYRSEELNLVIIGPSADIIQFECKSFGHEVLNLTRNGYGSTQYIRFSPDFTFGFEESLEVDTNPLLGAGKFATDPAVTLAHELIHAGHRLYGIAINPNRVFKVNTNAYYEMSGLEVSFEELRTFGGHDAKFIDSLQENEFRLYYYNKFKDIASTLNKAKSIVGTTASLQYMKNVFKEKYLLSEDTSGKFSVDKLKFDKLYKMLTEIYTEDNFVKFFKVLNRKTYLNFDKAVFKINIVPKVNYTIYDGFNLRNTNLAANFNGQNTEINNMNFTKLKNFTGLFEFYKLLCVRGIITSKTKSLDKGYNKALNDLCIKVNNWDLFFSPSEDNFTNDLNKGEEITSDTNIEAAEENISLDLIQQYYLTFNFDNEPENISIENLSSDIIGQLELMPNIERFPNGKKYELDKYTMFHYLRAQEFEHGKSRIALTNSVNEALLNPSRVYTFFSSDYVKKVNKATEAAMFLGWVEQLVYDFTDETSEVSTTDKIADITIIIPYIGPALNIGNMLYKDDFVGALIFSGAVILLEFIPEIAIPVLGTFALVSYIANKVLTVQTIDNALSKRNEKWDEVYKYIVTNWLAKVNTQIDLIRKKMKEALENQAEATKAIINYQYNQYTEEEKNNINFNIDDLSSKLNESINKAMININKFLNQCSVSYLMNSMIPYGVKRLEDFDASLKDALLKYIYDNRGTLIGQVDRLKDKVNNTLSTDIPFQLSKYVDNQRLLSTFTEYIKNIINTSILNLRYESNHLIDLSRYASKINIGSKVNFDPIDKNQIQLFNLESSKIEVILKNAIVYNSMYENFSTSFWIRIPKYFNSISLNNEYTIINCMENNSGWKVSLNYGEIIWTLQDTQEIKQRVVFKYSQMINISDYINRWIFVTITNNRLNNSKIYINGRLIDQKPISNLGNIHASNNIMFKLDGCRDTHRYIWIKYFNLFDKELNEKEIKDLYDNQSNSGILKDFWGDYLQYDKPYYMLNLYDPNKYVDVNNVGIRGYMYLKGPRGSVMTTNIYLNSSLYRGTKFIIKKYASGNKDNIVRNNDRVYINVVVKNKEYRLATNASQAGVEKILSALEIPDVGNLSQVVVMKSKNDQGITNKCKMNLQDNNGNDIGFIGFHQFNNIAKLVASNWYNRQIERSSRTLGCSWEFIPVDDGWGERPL

[14] = molecular target: Lethal factor (Bacillus anthracis) (UniProt P15917); assay: Bacillus anthracis lethal factor inhibition, microsphere flow cytometry protease assay, validation at 10 µM (AID 588461); conditions: multiplex microsphere protease cleavage assay, stronger effect = higher value
Lethal factor (Bacillus anthracis), sequence (P15917 whole entry, looked up): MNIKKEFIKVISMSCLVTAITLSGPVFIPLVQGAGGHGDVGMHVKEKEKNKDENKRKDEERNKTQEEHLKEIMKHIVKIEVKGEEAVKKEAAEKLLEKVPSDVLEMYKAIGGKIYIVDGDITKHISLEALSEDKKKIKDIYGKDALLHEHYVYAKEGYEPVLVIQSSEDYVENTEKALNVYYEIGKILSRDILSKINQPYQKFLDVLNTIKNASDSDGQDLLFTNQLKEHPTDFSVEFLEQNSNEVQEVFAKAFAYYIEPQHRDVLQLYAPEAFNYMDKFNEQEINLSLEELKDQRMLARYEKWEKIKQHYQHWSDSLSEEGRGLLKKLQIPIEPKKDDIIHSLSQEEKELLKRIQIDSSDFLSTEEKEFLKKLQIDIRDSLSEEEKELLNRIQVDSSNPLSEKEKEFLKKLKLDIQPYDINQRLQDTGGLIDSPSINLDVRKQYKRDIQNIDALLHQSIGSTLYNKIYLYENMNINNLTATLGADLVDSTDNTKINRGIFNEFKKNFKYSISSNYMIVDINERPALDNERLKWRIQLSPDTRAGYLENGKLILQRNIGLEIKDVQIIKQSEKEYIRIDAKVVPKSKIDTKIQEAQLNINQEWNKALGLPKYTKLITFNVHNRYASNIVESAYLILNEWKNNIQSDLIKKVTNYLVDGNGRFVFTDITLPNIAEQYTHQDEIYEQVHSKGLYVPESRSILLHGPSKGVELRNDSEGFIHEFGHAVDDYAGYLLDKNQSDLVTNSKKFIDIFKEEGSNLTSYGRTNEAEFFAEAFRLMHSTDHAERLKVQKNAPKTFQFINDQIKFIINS

[15] = Nile Red efflux blockade in pump-expressing yeast – validation compound set, multiplex, phenotypic, pilot screen (AID 588506;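 active = efflux inhibition above 0.42, the validation set average plus 4 SD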;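 note: Nile Red retained in cells so higher fluorescence means more efflux inhibition; 0 = negative control wells and 1 = enniatin B 25 µM full block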); conditions: S. cerevisiae pump-expressing triplex, Nile Red efflux flow cytometry; at 10 µM; stronger effect = higher value
[16] = molecular target: ATP-binding cassette sub-family B member 6 (Homo sapiens) (UniProt Q9NP58); assay: blockers of ABCB6-driven porphyrin uptake – K562-ABCB6 cells, flow cytometry, validation set, pilot screen (AID 588550;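 active = inhibition above the screen-wide mean plus 3 SD, about 51%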;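 note: 0% = DMSO wells and 100% = benzethonium chloride 70 µM positive control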); conditions: K562-ABCB6 porphyrin accumulation, 1 h, at 10 µM, stronger effect = higher value
ATP-binding cassette sub-family B member 6 (Homo sapiens), sequence (Q9NP58 whole entry, looked up): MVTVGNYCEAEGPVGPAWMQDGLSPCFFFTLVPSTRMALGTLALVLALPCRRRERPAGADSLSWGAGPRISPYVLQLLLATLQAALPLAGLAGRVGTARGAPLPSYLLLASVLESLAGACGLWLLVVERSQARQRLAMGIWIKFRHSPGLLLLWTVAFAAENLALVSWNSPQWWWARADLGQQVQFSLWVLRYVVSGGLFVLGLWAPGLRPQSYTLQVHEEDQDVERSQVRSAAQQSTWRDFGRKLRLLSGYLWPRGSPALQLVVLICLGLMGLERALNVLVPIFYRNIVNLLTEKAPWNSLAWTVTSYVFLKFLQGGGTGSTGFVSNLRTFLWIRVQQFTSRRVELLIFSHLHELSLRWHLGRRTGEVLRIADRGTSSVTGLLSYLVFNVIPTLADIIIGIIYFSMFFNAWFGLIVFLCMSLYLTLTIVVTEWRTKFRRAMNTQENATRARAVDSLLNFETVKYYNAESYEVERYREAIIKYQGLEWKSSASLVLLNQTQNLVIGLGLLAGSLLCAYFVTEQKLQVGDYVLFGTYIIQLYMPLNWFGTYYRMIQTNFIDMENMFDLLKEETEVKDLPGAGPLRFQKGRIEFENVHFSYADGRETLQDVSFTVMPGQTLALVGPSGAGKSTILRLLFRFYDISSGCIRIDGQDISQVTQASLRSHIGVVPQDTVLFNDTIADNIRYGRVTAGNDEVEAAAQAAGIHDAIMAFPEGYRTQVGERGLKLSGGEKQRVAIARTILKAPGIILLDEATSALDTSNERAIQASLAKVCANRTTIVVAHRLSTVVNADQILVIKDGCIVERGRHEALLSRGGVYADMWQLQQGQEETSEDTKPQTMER

[17] = AML differentiation inducers, ER-HoxA9 marrow cells – cell-based, GFP/MAC1 double positive, flow cytometry, validation set, primary screen (AID 588685;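 active = differentiation response of at least 50%, scaled between solvent and reference control, from cells with both markers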;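 note: compound exposure lasts four days before antibody staining and flow analysis; 0% = DMSO wells and 100% = 5 µM fulvestrant positive control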); conditions: stronger effect = higher value
[18] = hit retest on RPL19A-GFP reporter strain – cell-based, S. cerevisiae, flow cytometry, cherry picks, mother/daughter gates, confirmation (AID 2270;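 active = GFP response below 50% of the DMSO control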); conditions: 3 h, at 10 µM, stronger effect = lower value, 100 = same GFP as DMSO wells
[19] = yeast TOR pathway reporter LAP4-GFP change – cell-based, cherry picks, flow cytometry, mother/daughter gates, confirmation (AID 2271;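 active = GFP response above 150% of the DMSO control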;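 note: ratio of sample to DMSO plate mean so 100% equals DMSO level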); conditions: S. cerevisiae LAP4-GFP strain, 3 h, at 10 µM, stronger effect = higher value
[20] = TOR pathway CIT2 reporter hit retest – S. cerevisiae, GFP fusion, cherry picks, mother/daughter gates, confirmation (AID 2274;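 active = GFP response above 150% of the DMSO level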); conditions: S. cerevisiae CIT2-GFP strain, flow cytometry, 3 h, at 10 µM, stronger effect = higher value
[21] = measured here: daughter cell gate
[22] = measured here: mother cell gate

CCNC(=O)[C@H]1O[C@@H](n2cnc3c(N)ncnc32)[C@H](O)[C@@H]1O
48.3%: double positive events [5]
active: aptamer binding inhibition [8] 66%
inactive: percent of DMSO control GFP [1] 97% | GFP response vs DMSO [2] 115% | percent response of DMSO control [3] 104% | GFP response vs DMSO [4] 88.6% | inhibition [6] 15.2% | superoxide response (% of plate) [7] 111% | inhibition [9] 3.14% | response [10] 0.72% | binding (% of control) [11] 107% | inhibition [12] -4.2% | inhibition [13] 0% | inhibition [14] 2.8% | efflux inhibition (fraction of control) [15] 0.37 | inhibition [16] 11% | differentiation response [17] 5.73%

N#CC(C#N)=Cc1ccc(N2CCCC2)cc1
109%: GFP response relative to DMSO ([19]; measured here: daughter cell gate response)
inactive: GFP response vs DMSO [18] 105% | GFP response relative to DMSO [19] 111% | GFP response, % of DMSO [20] 105%
104%: GFP response, % of DMSO [20, 22]
102%: GFP response vs DMSO [18, 21]
107%: GFP response vs DMSO [18, 22]
112%: GFP response relative to DMSO ([19]; measured here: mother cell gate response)
106%: GFP response, % of DMSO [20, 21]

CCN1CC2(COC(=O)c3ccccc3N)CCC(OC)C34C5CC6C(OC)CC(O)(C5C6OC)C(O)(C(OC)C23)C14 (centres undefined)
68.8%: double positive events [5]
inactive: percent of DMSO control GFP [1] 91.1% | GFP response vs DMSO [2] 120% | percent response of DMSO control [3] 96.6% | GFP response vs DMSO [4] 86.4% | vesicle binding response [5] 247% | inhibition [6] 5.49% | superoxide response (% of plate) [7] 99.8% | aptamer binding inhibition [8] 2% | inhibition [9] 4.65% | response [10] 5.45% | binding (% of control) [11] 101% | inhibition [12] 1.9% | inhibition [13] 0.1% | inhibition [14] -9.8% | efflux inhibition (fraction of control) [15] -0.42 | inhibition [16] 8% | differentiation response [17] 9.83%

Source: PubChem BioAssay
